Source: PubChem BioAssay (NCATS)
Records with an inconclusive call do not appear. Entries that show only a call come without a potency. The source made the active and inactive calls. Calls follow the shape of the dose curve; as a rule, active = well fitted curve in the direction sought with a large enough effect in the signal ratio; inconclusive = small, poorly fitted or top-dose-only effect, or a change in a side signal; inactive = no such curve, though single readings can be large or run the other way; the % refers to the signal ratio.

The molecules below were run against Tumor necrosis factor (Homo sapiens) (UniProt P01375) (assay: qHTS assay to identify small molecules that stimulate Tumor Necrosis Factor-alpha (TNF-alpha) secretion (AID 651757)). Settings: Human cells, HTRF 665/615 ratio; series mostly up to 92.2 µM.
Chain of Tumor necrosis factor (Homo sapiens) (P01375 whole entry, looked up): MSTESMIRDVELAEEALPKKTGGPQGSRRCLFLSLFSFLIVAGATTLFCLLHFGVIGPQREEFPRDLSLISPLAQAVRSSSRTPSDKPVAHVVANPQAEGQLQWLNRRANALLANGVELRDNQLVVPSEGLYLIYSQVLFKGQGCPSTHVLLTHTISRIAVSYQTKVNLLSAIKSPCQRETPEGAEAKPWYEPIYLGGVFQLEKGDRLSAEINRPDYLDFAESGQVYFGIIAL
Source text: National Center for Advancing Translational Sciences [NCATS]
NIH Chemical Genomics Center [NCGC]
National Institutes of Environmental Health Sciences [NIEHS]
National Toxicology Program [NTP]
Tumor Necrosis Factor-alpha (TNF-alpha), a secreted cytokine, plays an important role in inflammatory diseases and immune disorders. TNF-alpha, a 17 kDa cytokine, is mainly secreted by activated macrophages and monocytes in response to several inflammatory and immunological stimuli. To study the effect of environmental chemicals on TNF-alpha secretion, a homogeneous TNF-alpha assay was developed using Time Resolved fluorescence (HTRF) technology based on Time Resolved Fluorescent Resonance Energy Transfer (TR-FRET) (Leister et al., Current Chemical Genomics, 5:21-29, 2011). This assay allows measuring TNF-alpha secreted from the cells in a 1536-well plate format.
THP-1 cells were dispensed at 3000 cells/5ul/well in 1536-well white solid plates. After addition of 23 nl of compound, positive controls and DMSO only, the assay plates were incubated at 37 C for 17 hrs, followed by addition of 5 uLof mixture of cryptate labeled and XL665 labeled anti-TNF-alpha antibodies. After the assay plates were incubated at room temperature for 3 hr, the plates were measured by an EnVision plate reader.
For `O=Cc1cccc(Br)c1`, the Potency was “inactive”. `C1CCCC1` was tested, and the Potency was “inactive”. In the case of `O=[N+]([O-])c1ccc(CCO)cc1`, the Potency is reported as “inactive”. With `CCCCCCO` the Potency was “inactive”. In the case of `CC(C)Nc1ccccc1`, the Potency is reported as “inactive”. For `CCCCCO`, the Potency was “inactive”. `OC1CCCC1` was tested, and the Potency was “inactive”. `C=Cc1ccc(C=C)cc1` was tested, and the Potency was “inactive”. For `C=C(C)C(=O)OCCCCCCCCCC`, the Potency was “inactive”. `O=[N+]([O-])c1cccc(C(F)(F)F)c1` was tested, and the Potency was “inactive”. With `CCCCCCCCC` the Potency was “inactive”. In the case of `CC(C)(O)CCC(C)(C)O`, the Potency is reported as “inactive”. In the case of `Nc1cccc(C(F)(F)F)c1`, the Potency is reported as “inactive”. `O=C1NC(=O)c2cc([N+](=O)[O-])ccc21` was tested, and the Potency was “inactive”. In the case of `N#Cc1ccccc1`, the Potency is reported as “inactive”. With `CCCCCNCCCCC` the Potency was “inactive”. In the case of `N#CCc1ccccc1[N+](=O)[O-]`, the Potency is reported as “inactive”. With `O=c1[nH][nH]c(=O)c2cc([N+](=O)[O-])ccc12` the Potency was “inactive”. `C=CCOC(=O)COCCC(C)C` was tested, and the Potency was “inactive”. `C/C(C=O)=C/c1ccccc1` was tested, and the Potency was “inactive”. In the case of `N#CC1(O)CCCCC1`, the Potency is reported as “inactive”. `CCCCCCCCC/C=C/CC1CC(=O)OC1=O` (stereo not given) was tested, and the Potency was “inactive”. `Cc1ccc(C(=O)O)cc1` was tested, and the Potency was “inactive”. In the case of `Nc1nc(CC(=O)O)cs1`, the Potency is reported as “inactive”. With `Cc1ccc(C)c([N+](=O)[O-])c1` the Potency was “inactive”. With `CC=O` the Potency was “inactive”. In the case of `CC(=O)CCc1ccccc1`, the Potency is reported as “inactive”. In the case of `COc1ccccc1[N+](=O)[O-]`, the Potency is reported as “inactive”. For `NC(=S)NNC(N)=S`, the Potency was “inactive”. With `O=C(O)CNC(=O)c1ccc(CO)o1` the Potency was “inactive”. `c1ccc2n[nH]nc2c1` was tested, and the Potency was “inactive”. For `CC#N`, the Potency was “inactive”. For `CCCCCCCCCCCCC1CO1` (stereo not given), the Potency was “inactive”. `NC=O` was tested, and the Potency was “inactive”. In the case of `CNc1ccccc1`, the Potency is reported as “inactive”. `C=C(C)C1CC=C(C)C(OC(C)=O)C1` (stereo not given) was tested, and the Potency was “inactive”. `CCCCC(CC)COC(=O)CCCCC(=O)OCC(CC)CCCC` (stereo not given) was tested, and the Potency was “inactive”. With `CC(C)(C)OCC1CO1` (stereo not given) the Potency was “inactive”. In the case of `CCCCCCC(=O)O`, the Potency is reported as “inactive”. In the case of `CN(C)CCCNCCCN`, the Potency is reported as “inactive”.
